From PubChem BioAssay
Hits are enriched below; roughly 19% of the tested compounds scored in any of these assays.
IL1B secr inh – inhibitors of inflammasome signaling (IL-1 beta secretion). THP-1 LPS/ATP IL-1B secretion, AlphaLISA, 16 h; active compounds read low. activity change, % at 57.5 µM. actives 4.7% (n = 360,000). AID 743279; in the data active means activity change below about -50%; inconclusive means mostly about -30% to -49%; further: on the % scale 0 is the no-effect control and ±100 the full control effect
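THP-1 cells pretreated 1 hr with compounds (up to 57.5 uM final), then stimulated with LPS (250 ng/mL final) plus ATP (1.25 mM final); secreted IL-1B measured by AlphaLISA after 16 hr, decreased signal indicating inhibition.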
TDP1 cell noCPT – qHTS for Inhibitors of human tyrosyl-DNA phosphodiesterase 1 (TDP1): qHTS in cells in absence of CPT; Potency, µM (doses to about 46.2 µM), for inactives: at the top dose activity change, negative = growth inhibition, actives largely listed as inhibitors; DT40 Tdp1-/- hTDP1 cells, no CPT, ATP luminescence, 48 h; actives 15% (n = 420,000); further: potency means the concentration at half of the fitted maximal effect; on the % scale 0 is the no-effect control and ±100 the full control effect; nearly all actives have a fitted effect of over 55% in size
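Camptothecin absent (DMSO only). Human TDP1-complemented DT40 knockout cells, 400 cells/well, 37 °C for minimum 48 hr; ATP measured via CellTiter-Glo, 30 min dark incubation, luminescence.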
HepG2 viability – counter-screen for TGF-b inhibitors: cytotoxicity in HepG2 cells; HepG2 CAGA-GFP viability, ATP luminescence, 18 h; Potency, µM (titrated, usually from 46.1 µM), inactives show top-dose activity change, negative = cytotoxicity, hits mostly cytotoxic; actives 0.76% (n = 410,000); AID 588856; further: potency means the concentration at half of the fitted maximal effect
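HepG2 CAGA-GFP cells (1000/well, DMEM with 1% FBS) received compound, then TGF-beta at 500 pg/mL final, and were incubated 18 hours at 37 degrees C. Viability was read by CellTiter-Glo luminescence. Media-only wells were set as complete cell-killing and DMSO as no toxicity.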
DT40 TDP1 CPT – DT40-hTDP1 cell growth loss with CPT; chicken DT40 Tdp1-/-;hTDP1 cells + 20 nM CPT, ATP luminescence, 48 h; Potency, µM (top dose mostly 46.2 µM), inactives show top-dose activity change, negative = growth inhibition, hits mostly inhibitors; actives 12% (n = 420,000); AID 686979; further: potency means the concentration at half of the fitted maximal effect; on the % scale 0 is the no-effect control and ±100 the full control effect; nearly all actives have a fitted effect of over 55% in size
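Cell growth measured by CellTiter-Glo luminescence after a minimum 48 h, 37 C compound exposure with 20 nM CPT in Tdp1-knockout DT40 cells stably expressing hTDP1, seeded 400/well; qHTS titration format.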
ASM inhibitor – inhibitors of human secretory acid sphingomyelinase | P17405 | placental ASM, HMU-PC fluorogenic substrate, 60 min | Potency, µM (top dose mostly 57.5 µM), for the others: at the top dose activity change, negative = inhibition, usual class: inhibitors | actives 0.006% (n = 340,000) | AID 504937; further: potency means the concentration at half of the fitted maximal effect
Target sequence (P17405 47-631 limits assumed): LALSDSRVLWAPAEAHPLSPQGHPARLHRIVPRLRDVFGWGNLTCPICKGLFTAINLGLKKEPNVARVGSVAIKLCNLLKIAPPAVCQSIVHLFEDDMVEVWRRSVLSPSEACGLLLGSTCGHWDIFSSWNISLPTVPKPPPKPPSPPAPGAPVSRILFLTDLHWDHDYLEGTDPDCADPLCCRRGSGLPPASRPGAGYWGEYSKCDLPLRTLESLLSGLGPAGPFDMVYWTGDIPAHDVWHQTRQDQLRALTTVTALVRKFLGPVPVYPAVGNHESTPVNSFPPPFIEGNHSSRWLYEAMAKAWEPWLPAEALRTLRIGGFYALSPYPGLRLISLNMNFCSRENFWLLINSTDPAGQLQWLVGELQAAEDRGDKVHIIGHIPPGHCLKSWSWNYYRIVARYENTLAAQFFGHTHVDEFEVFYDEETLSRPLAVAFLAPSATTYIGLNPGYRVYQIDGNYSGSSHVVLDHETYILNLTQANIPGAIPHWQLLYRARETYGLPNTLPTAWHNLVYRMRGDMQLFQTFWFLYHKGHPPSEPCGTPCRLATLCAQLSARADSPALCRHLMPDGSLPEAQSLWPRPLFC
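Human placenta-derived ASM preincubated with compound 10 min at room temperature, then reacted with 9 uM (final) fluorogenic HMU-PC substrate for 60 min at 37 C. Stop solution raises pH to 10; fluorescence read at Ex 386/Em 447 nm.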
TGFb SMAD3 inh – blocks TGF-b signaling; actives 1.2% (n = 410,000); HepG2 CAGA-GFP TGF-b/SMAD3 reporter, GFP fluorescence, 18 h; TGF-beta stimulated, 500 pg/mL final; Potency, µM (series often up to 46.1 µM), inactives show top-dose activity, negative = inhibition, most hits filed as inhibitors; further: potency means the concentration at half of the fitted maximal effect; on the % scale 0 is the no-effect control and ±100 the full control effect; nearly all actives have a fitted effect of over 65% in size
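Per well, imaged GFP fluorescence of HEPG2 CAGA-GFP cells gives the signal; cells get compound, then TGF-beta (500 pg/mL final), 18 h at 37 degrees C; %Activity versus -TGF-beta and +DMSO controls.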
* marks the source's active call; other numbers are inactive results; i = inactive; ? = inconclusive; · = not tested or not shown; [ ] = dose if it differs, or a comment. Unless noted, the call rests on the fitted dose curve; in most records, active means well fitted curve in the direction sought with a large enough effect; inconclusive means small, poorly fitted or top-dose-only effect, or another doubt; inactive means no such curve, though single readings can be large; an effect the other way counts as inactive or inconclusive.

SMILES | IL1B secr inh | TDP1 cell noCPT | HepG2 viability | DT40 TDP1 CPT | ASM inhibitor | TGFb SMAD3 inh
Cc1ccc(S(=O)(=O)Nc2cccnc2)cc1 | 22.4 | 29.1µM* | 2.2% | ? | -2.3% | -1.9%
COc1ccc(Cn2c(=N)c(C(=O)NC3CCCCC3)cc3c(=O)n4ccccc4nc32)cc1 | 10.9 | 8.2µM* | 4.7% | 18.4µM* | 433.9% | 3.3%
CCOc1ccc(CNC(=O)c2cccc(NC(=O)N3CCSc4ncccc43)c2)cc1 | · | 23.1µM* | -1.0% | ? | · | 0.0%
Cc1nc2cc(-c3ccc(Cl)cc3)nn2c(C)c1CCC(=O)NCc1ccco1 | 15.5 | ? | -14.3% | ? | 14.0% | -1.4%
Cc1ccc(-n2c(CNc3ccc(F)cc3)nnc2SCC(=O)NCc2ccco2)cc1 | -22.8 | ? | -13.0% | 16.4µM* | 2.3% | 0.0%
O=C(Nc1ccc2c(c1)OCCO2)C1CCCN(S(=O)(=O)c2cccs2)C1 (stereo not given) | 7.3 | ? | -4.9% | 13µM* | -1.7% | 4.1%
Cc1cc2oc(C(=O)N(Cc3ccccc3)c3ccccn3)cc(=O)c2cc1Cl | 33.2 | -6.1% | -16.0% | 0.4% | -3.8% | 2.8%
O=C(Nc1ccc(N2CCN(C(=O)c3cccs3)CC2)cc1)c1ccccc1Cl | -56.8* | 11.6µM* | -6.5% | 14.6µM* | -3.0%[11.5 µM] | -23.3%
Cc1ccc(/C=N/NC(=O)c2csc3c2CCCC3)cc1 | 0.6 | 1.3µM* | -9.4% | 1.3µM* | -2.5% | -23.1%
CC(=O)Nc1nonc1-c1nc2ccccc2n1N(C(C)=O)C(C)=O | -7.9 | -12.7% | 5.4% | -14.7% | -0.2% | -10.6%
CC(=O)NC(=S)Nc1sc2c(c1C#N)CCCCC2 | -74.5* | ? | -5.7% | ? | -15.0% | -1.4%
COc1ccc2c(CNC3CCCCCC3)c(C(=O)O)n(Cc3cccc(F)c3)c2c1 | · | ? | -34.8% | -5.0% | · | 0.0%
CSc1ccc(CN2CCC2(C)C(=O)Nc2cnc3ccccc3c2)cc1 (stereo not given) | -20.3 | ? | -50.7% | ? | · | ?
COc1ccccc1CNC(=O)c1ccc(-c2nc(CS(=O)c3ccccc3)c(C)o2)cc1 (stereo not given) | · | ? | -11.5% | ? | · | 2.3%
c1coc(CNc2nc(N3CCCCC3)nc3ccccc23)c1 | -57.8* | 18.4µM* | -44.6% | 25.9µM* | 184.5% | 10µM*
COc1cc(/C=C/[N+](=O)[O-])ccc1OC(=O)/C=C/c1ccc(F)cc1 | ? | 2.31µM* | 6.0% | 3.26µM* | -0.2% | -8.9%
CC(C)c1cccc(C2=CC(=O)C[C@H](c3ccc4c(c3)OCO4)C2)c1 | -8.9 | ? | -15.6% | ? | -3.4% | ?
Cc1cc(Cl)c(S(=O)(=O)N2CCN(c3ccc(F)cc3)CC2)cc1OCC(N)=O | 10.9 | -15.1% | -9.1% | -25.0% | -4.7% | ?
Cc1cccc(Cc2nc3ccccc3[nH]2)c1 | -17.2 | ? | 4.5% | -20.2% | 5.6% | -1.4%
O=C(CCCOc1ccccc1)Nc1ccc(Cl)c(S(=O)(=O)N2CCOCC2)c1 | ? | 16.4µM* | -1.6% | 18.4µM* | -3.8% | ?
CC(=O)c1c(Cl)nc2cccc3c2c1-c1ccccc1C3=O | ? | ? | -23.2% | -21.3% | -1.0% | -14.4%
Cc1ccccc1Nc1nc(N)nc(C)c1Br | -3.3 | 14.6µM* | -4.4% | ? | 0.9% | 11.6%
Cn1/c(=N/NC(=O)c2ccccc2Br)sc2ccccc21 | -3.1 | -10.6% | -4.2% | 18.7% | 1.5% | 7.9%
Cc1cc(N2CCN(c3ccccn3)CC2)n2c(nc3ccccc32)c1C#N | 12.7 | 18.4µM* | 2.1% | ? | 101.4% | -1.8%
O=C(C[n+]1ccccc1Cl)c1ccc(F)cc1 | · | -16.4% | -34.4% | -14.1% | · | -4.9%
SMILES | IL1B secr inh | TDP1 cell noCPT | HepG2 viability | DT40 TDP1 CPT | ASM inhibitor | TGFb SMAD3 inh
CC1(C(=O)NS(=O)(=O)c2ccc(F)cc2F)CCN1C(=O)Cc1cc(F)ccc1F (stereo not given) | 11.2 | -20.7% | -4.6% | -11.5% | · | -19.3%
COc1cccc(NC(=O)c2cc3c(=O)n4ccccc4nc3n(CC(C)C)c2=N)c1 | 1.8 | 5.8µM* | -15.7% | 6.51µM* | 5.5% | 2.9%
CC(=O)c1cc(C#N)c(N2CCN(c3ccccc3)CC2)nc1C | -16.0 | -20.1% | -2.5% | -25.9% | -0.9% | -0.5%
COc1cc(/C=N/Nc2nc(N3CCCC3)nc(N3CCCC3)n2)ccc1O | -8.9 | ? | -17.8% | -27.7% | 65.2% | -1.9%
CCOC(=O)N1CCC(NC(=O)c2cc3c(=O)n(C)c4ccccc4c3n2C)CC1 | -5.4 | ? | -7.8% | 20.6µM* | -1.9% | -1.8%
Cc1nc(C)c(C(=O)O)s1 | 8.7 | 7.4% | -0.8% | -17.5% | 2.5% | 4.3%
COC(=O)CC1C(=O)NCCN1C(=O)CN1Cc2ccccc2OC(c2ccccc2)C1 (stereo not given) | · | -14.3% | · | -5.0% | · | ·
Cc1ccc(C(C)C)c(OCC(O)CN(C)Cc2ccccc2)c1 (stereo not given) | -85.2* | ? | -154.1% | 23.1µM* | -1.5% | 15.8µM*
Cc1cc(=O)[nH]c(N/N=C/c2ccccn2)n1 | 89.1 | 4.61µM* | -10.6% | 3.66µM* | 3.8% | ?
O=C(Nc1nnc([C@H]2C[C@H](O)[C@@H](CO)O2)s1)c1cccc(C(F)(F)F)c1 | 9.0 | -2.9% | 3.6% | 14.9% | · | 8.4%
Cc1ccc(S(=O)(=O)NCC(=O)N/N=C/c2ccccc2O)cc1 | 116.1 | 6.51µM* | -7.4% | 5.17µM* | 344.6% | 2.0%
CCOc1ccc(S(=O)(=O)NC(C)(C)C)cc1-c1nc2c(C(C)(C)C)nn(C)c2c(=O)[nH]1 | -98.0* | ? | -52.6% | 20.6µM* | ? | ?
Cc1ccc(NC(=O)COc2ccc(CCO)cc2-n2nc3ccccc3n2)cc1C | -6.3 | 11.6µM* | -46.0% | ? | -4.0% | ?
Cc1ccc(NC(=O)c2ccccc2OCC(=O)c2ccccc2)cc1 | -24.5 | ? | -33.4% | ? | -16.1% | 0.8%
O=[N+]([O-])c1ccc2c([N+](=O)[O-])ccc3c2c1CC3 | ? | 18.4µM* | -0.6% | 18.4µM* | · | -18.3%
Cc1ccccc1-c1nnc(CN2CCN(c3cccc(C)c3C)CC2)o1 | · | -25.8% | -15.9% | -20.3% | · | ?
